# Screening results as filed in PubChem.
# Shown are actives, neighbours in structure and some others; about 0.16% of the full set was active somewhere.
# USP2a inhib: inhibitors of human ubiquitin-specific protease USP2a; O75604; USP2a enzymatic assay, qHTS inhibition; Potency, µM (highest dose often 38.3 µM), hits mostly inhibitors; 60,000 compounds, 0.1% hits; AID 927; note: nearly all actives have a fitted effect of over 60% in size
# Target sequence (O75604 whole entry, looked up): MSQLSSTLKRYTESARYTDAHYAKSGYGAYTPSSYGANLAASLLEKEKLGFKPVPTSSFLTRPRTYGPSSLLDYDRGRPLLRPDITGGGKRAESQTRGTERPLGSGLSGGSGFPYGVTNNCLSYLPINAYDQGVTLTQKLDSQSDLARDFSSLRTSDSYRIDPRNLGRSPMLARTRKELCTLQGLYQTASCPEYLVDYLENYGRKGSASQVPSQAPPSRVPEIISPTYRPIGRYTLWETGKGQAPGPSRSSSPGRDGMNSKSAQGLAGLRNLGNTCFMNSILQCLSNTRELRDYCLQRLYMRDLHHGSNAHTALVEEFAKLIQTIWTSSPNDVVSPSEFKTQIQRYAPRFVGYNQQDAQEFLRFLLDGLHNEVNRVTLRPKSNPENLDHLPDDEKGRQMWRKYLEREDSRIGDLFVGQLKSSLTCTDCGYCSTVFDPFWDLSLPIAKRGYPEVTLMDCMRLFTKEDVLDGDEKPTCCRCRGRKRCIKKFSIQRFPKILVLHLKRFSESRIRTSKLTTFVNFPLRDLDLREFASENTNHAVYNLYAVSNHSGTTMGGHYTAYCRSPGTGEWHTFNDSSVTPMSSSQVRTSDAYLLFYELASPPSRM
#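 Coupled readout: USP2-cleaved Ub-PLA2 (20nM final) turns over NBD C6-HPC (20uM final), Ex 460nm/Em 535nm after 2.5 h, time-zero read flagging artifacts. Enzyme (20nM final, pH 8.0 Tris) given 30 min RT with compound first; NEM defines full inhibition.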
# BRCT PPI red: disrupts BRCA1 BRCT binding to phosphoprotein, red fluorophore readout; BRCT-phosphopeptide binding, red fluorescence polarization; AID 892; Potency, µM (top dose mostly 76.9 µM), hits mostly inhibitors; 75,000 compounds, 0.03% hits
#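 Rhodamine-labelled pBACH1 10-mer (100 nM) bound to BRCT domain (100 nM) at pH 7.3; compounds incubated 12 min room temperature, polarization read. Free peptide defines full inhibition; unlabelled decapeptide titrated as control.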
# BRCT inh green: blocks human BRCA1 BRCT binding to phosphopeptide, green readout; P38398; BRCA1 BRCT-phosphopeptide binding, green fluorescence polarization; Potency, µM (doses to about 76.9 µM), hits mostly inhibitors; 75,000 compounds, 0.05% hits; AID 875
#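 Compounds were incubated for 12 min at room temperature with a complex of 100 nM fluorescein-tagged pBACH1 decapeptide and 250 nM His-tagged BRCT protein. Buffer was phosphate pH 7.3 with EDTA, DTT and Tween 20. Disruption of binding lowers the polarization signal.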
# Numbers stand for hits; 0 = inactive; ? = inconclusive; - = no result shown; ! = repeats disagree; [ ] = remark or other dose. Calls come from the whole dose curve; as a rule, active = well fitted inhibition curve with a large enough effect; inconclusive = small, poorly fitted or top-dose-only effect; inactive = no such curve, though single readings can be large or run the other way.
SMILES,USP2a inhib,BRCT PPI red,BRCT inh green
C=CCn1c(=O)c(C(=O)NCCNCC)c(O)c2ccccc21,13µM,0,0
O=C1c2cccc(O)c2C(=O)c2c(O[C@@H]3O[C@H](CO)[C@@H](O)[C@H](O)[C@@H]3O)cccc21,-,0[15.4 µM],0[15.4 µM]
COC(=O)CSc1nc(N2CCOCC2)c2c(c1C#N)CC(C)(C)N(C)C2,0,0,0
CC(C)(C)CC(C)(C)c1ccc(O)c(Cc2ccc(Cl)cc2Cl)c1,10µM,0,0[3.08 µM]
CC1=C(C(=O)OCCOC(C)C)C(c2cccnc2)C2=C(CCCC2=O)N1 (stereo not drawn),0,0,0
COc1ccc(C)cc1NC(=O)c1nnn(Cc2cccc(F)c2)c1N,-,0,0
Cc1ccccc1-c1nc(N2CCOCC2)c2ccccc2n1,13µM,0,0
C=C1c2cccc(O)c2C(O)=C2C(=O)[C@@]3(O)C(O)=C(C(N)=O)C(=O)[C@@H](N(C)C)[C@@H]3[C@@H](O)[C@H]12,0,0,0
O=C(O)CN(CC(=O)O)Cc1cc2c(-c3ccccc3C(=O)O)c3cc(CN(CC(=O)O)CC(=O)O)c(=O)cc-3oc2cc1O,0,0.63µM,0.13µM
Oc1ccc(Cl)cc1Cc1cc(Cl)cc(Cc2cc(Cl)ccc2O)c1O,-,0[15.4 µM],0[15.4 µM]
COc1ccc(NC(=O)N2CCCC3(CCN(C(=O)c4ccncc4)CC3)C2)cc1,0,0,0
CN(C)CCCNc1cc(O)c2c(c1O)C(=O)c1ccccc1C2=O,-,?,0[15.4 µM]
O=C1c2ccccc2C(=O)c2c(O)c(O)cc(O)c21,0,40µM,0
CC(=O)[C@H](CC(C)C)NC(=O)[C@@H](CC(C)C)NC(=O)[C@H](CC(C)C)NC(=O)OCc1ccccc1,-,0,0
CN(CCC#N)C(=O)c1ccc(CNS(=O)(=O)c2ccc(F)cc2)cc1,0,0,0
Cn1c(SCC(=O)c2ccccc2)nc2cccnc21,0,0,0
Nc1nc(-c2ccco2)c(-c2ccco2)s1,0,0,0
COc1ccc(NC(=O)CNS(=O)(=O)c2ccc3nc(C)sc3c2)c(OC)c1,0,0,0
N[C@@]12CCc3nonc3[C@]1(O)CC(c1ccccc1)=[N+]2[O-],0,0,0
O=c1cc(-c2ccccc2)oc2cc(O)c(O)c(O)c12,0,0,0
CCc1nnc(NC(=O)CSc2nnc(-c3c[nH]c4ccccc34)n2C)s1,0,0,0
CCCc1cc(=O)oc2cc3occ(C)c3cc12,0,0,0
O=C(O)c1ccc(Cl)c2c1C1C=CCC1C(c1ccccn1)N2 (stereo not drawn),-,32µM,32µM
CCCCN(C(=O)c1cc(OC)c(OC)c(OC)c1)C1=CC2CCC(C1)N2C (stereo not drawn),0,0,0
CC(=O)N1c2ccccc2NC2=C(C(=O)CCC2)C1c1cccnc1 (stereo not drawn),1.6µM,0,0
SMILES,USP2a inhib,BRCT PPI red,BRCT inh green
O=C(O)c1cc(O)c2c(c1)[C@H]([C@H]1c3cc(C(=O)O)cc(O)c3C(=O)c3c(O[C@@H]4OC(CO)C(O)C(O)C4O)cccc31)c1cccc(O[C@@H]3OC(CO)C(O)C(O)C3O)c1C2=O (stereo partly drawn),13µM,6.3µM,0[3.08 µM]
CC1CCCCN1Cc1nc2c(c(=O)n(C)c(=O)n2C)n1Cc1c(F)cccc1Cl (stereo not drawn),-,?,0.63µM
COc1ccc(C(=O)Nc2ccccc2C(=O)NCCCn2ccnc2)cc1,0,0,0
CC(C)=CCc1c(O)cc2oc(C)cc(=O)c2c1O,0,0,0[3.08 µM]
O=S(=O)(O)c1ccc2c(N=Nc3cccc4ccccc34)c(O)c(S(=O)(=O)O)cc2c1,-,0[15.4 µM],0[15.4 µM]
COc1ccc(C(=O)N2CCC3(CCCN(C(=O)NC(C)C)C3)CC2)cc1,10µM,0,0
CN1CCN(c2ncc3nc(-c4cn(C)c5ccccc45)c(=O)n(C)c3n2)CC1,0,0,0
COC(=O)CSc1nc(N2CCCCC2)c2c(c1C#N)CCCC2,13µM,0,0
CC1CCCN(C(=O)c2ccncc2)C1 (stereo not drawn),0,0,0
COC(=O)[C@@]1(Cc2ccc(OC)cc2)[C@H]2c3cc(C(=O)N4CCCC4)n(Cc4ccc(O)c(OC)c4)c3C[C@H]2CN1C(=O)c1ccccc1,-,0,0
C[C@@H]1c2cccc(O)c2C(O)=C2C(=O)[C@@]3(O)C(O)=C(C(N)=O)C(=O)[C@@H](N(C)C)[C@@H]3[C@@H](O)[C@@H]21,16µM,0,0
Cc1nn(-c2ccc(S(=O)(=O)O)cc2)c(O)c1N=Nc1ccc(-c2ccc(N=Nc3ccc4c(S(=O)(=O)O)cc(S(=O)(=O)O)c(N)c4c3O)c(O)c2)cc1O.[Cu].[Cu],-,2.5µM,6.3µM
CCCOc1ccccc1NC(=O)c1ccc(N)cc1,0,0,0
CCNCCNC(=O)c1c(O)c2ccccc2n(CC)c1=O,0,0,0
Cc1cc(C)n(-c2nncc(-c3ccccc3)n2)n1,0,0,0
COc1cccc(CNC(=O)Cn2cc3c(n2)CCCCC3)c1,-,0,0
CCCOc1ccccc1-c1nc2n[nH]nc2c(=O)[nH]1,10µM,0,0[3.08 µM]
CCOc1ccc(C(C)=O)cc1COC(=O)C1=COCCO1,0,0,0
c1coc(-c2nc(-c3ccco3)c(-c3ccco3)nc2-c2ccco2)c1,?,?,13µM
O=C(CCCCCCCCCCCCC1CCCC1)Nc1ccc(S(=O)(=O)c2ccc(NC(=O)CCCCCCCCCCCCC3CCCC3)cc2)cc1,25µM,0,0[3.08 µM]
Cn1c(=O)c2c(nc(CN3CCC(C(N)=O)CC3)n2Cc2c(F)cccc2Cl)n(C)c1=O,0,0,0
CC1(C)CC(=O)C(/C=N/c2ccccn2)=C(O)C1,-,0,0
Cc1cc(C)n(-c2nc(Nc3ccccc3)nc(-n3nc(C)cc3C)n2)n1,13µM,0,0
COc1cc(-c2ccc(N=Nc3ccc4c(S(=O)(=O)O)cc(S(=O)(=O)O)c(N)c4c3O)c(OC)c2)ccc1N=Nc1ccc2c(S(=O)(=O)O)cc(S(=O)(=O)O)c(N)c2c1O,0,?,40µM!
CN(Cc1ccccc1)S(=O)(=O)c1ccc(NS(C)(=O)=O)cc1,0,0,0
SMILES,USP2a inhib,BRCT PPI red,BRCT inh green
FC(F)(F)c1ccc(C2[C@H]3CN(CC4CCCCC4)[C@H](c4ccccc4)C34CC2(c2ccccc2)C4)cc1 (stereo partly drawn),-,0,0
CN(C)c1ccc(C(=C2C=CC(=[N+](C)C)C=C2)c2ccccc2)cc1,-,0[15.4 µM],0[15.4 µM]
Cc1ccccc1-c1nc(N2CCN(C)CC2)c2ccccc2n1,0,0,0
NS(=O)(=O)c1ccc(NC(=O)CCC2CCCCC2)cc1,-,0,0
C1=CC2c3ccccc3NC(c3ccncc3)C2C1 (stereo not drawn),-,0,0
CC(=O)N[C@@H](CC(=O)O)C(=O)O,0,0,0
CC1(C)CN=C(N2CCN(C3=NCC(C)(C)S3)CC2)S1,-,0,0
Cn1c(SCc2cccnc2)nc2cccnc21,5µM,0,0
O=[N+]([O-])c1ccc2c(N=Nc3ccc4ccccc4c3O)c(O)cc(S(=O)(=O)O)c2c1,-,0[15.4 µM],0[15.4 µM]
CN(C)c1ccc(C(=C2C=CC(=[N+](C)C)C=C2)c2ccc(N(C)C)cc2)cc1,10µM,0,0[3.08 µM]
COc1c(O)cc2oc3cc(O)c(CC=C(C)C)c(O)c3c(=O)c2c1CC=C(C)C,10µM!,0,0
Cc1cc(N(C)C)c(C#N)c(N2CCCCC2)n1,0,0,0
